For 23 targets, log2 fold change results are on record in the supplement of paper PMC10849652.

About 7,900 targets were measured; listed, in parts, are those with a hit and a random draw of the rest. About 0.6% of all pairs of compound and target were hits.

UniProt P23497, sequence (P23497 whole entry, looked up): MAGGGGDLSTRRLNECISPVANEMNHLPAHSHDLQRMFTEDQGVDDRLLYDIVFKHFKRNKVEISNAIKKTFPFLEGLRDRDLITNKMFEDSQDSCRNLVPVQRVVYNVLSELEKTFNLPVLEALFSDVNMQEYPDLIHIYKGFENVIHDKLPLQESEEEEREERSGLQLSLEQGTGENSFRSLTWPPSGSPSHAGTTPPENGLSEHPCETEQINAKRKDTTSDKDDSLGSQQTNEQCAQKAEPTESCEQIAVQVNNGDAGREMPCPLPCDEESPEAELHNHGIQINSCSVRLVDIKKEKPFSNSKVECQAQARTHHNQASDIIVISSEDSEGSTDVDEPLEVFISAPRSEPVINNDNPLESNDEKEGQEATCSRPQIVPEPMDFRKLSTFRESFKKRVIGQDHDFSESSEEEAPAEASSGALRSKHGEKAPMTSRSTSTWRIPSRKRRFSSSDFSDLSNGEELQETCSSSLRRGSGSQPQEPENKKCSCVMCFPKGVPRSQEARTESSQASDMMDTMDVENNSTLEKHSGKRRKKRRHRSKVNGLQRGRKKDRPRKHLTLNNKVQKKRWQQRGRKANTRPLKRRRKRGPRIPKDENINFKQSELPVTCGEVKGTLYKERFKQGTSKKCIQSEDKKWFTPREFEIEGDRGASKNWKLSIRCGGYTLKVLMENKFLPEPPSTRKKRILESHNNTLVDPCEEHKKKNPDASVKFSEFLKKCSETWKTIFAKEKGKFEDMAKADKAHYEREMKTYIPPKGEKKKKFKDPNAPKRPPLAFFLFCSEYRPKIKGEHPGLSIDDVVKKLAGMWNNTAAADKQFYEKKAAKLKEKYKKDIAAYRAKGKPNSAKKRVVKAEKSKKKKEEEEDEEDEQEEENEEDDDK
UniProt O94901, sequence (O94901 whole entry, looked up): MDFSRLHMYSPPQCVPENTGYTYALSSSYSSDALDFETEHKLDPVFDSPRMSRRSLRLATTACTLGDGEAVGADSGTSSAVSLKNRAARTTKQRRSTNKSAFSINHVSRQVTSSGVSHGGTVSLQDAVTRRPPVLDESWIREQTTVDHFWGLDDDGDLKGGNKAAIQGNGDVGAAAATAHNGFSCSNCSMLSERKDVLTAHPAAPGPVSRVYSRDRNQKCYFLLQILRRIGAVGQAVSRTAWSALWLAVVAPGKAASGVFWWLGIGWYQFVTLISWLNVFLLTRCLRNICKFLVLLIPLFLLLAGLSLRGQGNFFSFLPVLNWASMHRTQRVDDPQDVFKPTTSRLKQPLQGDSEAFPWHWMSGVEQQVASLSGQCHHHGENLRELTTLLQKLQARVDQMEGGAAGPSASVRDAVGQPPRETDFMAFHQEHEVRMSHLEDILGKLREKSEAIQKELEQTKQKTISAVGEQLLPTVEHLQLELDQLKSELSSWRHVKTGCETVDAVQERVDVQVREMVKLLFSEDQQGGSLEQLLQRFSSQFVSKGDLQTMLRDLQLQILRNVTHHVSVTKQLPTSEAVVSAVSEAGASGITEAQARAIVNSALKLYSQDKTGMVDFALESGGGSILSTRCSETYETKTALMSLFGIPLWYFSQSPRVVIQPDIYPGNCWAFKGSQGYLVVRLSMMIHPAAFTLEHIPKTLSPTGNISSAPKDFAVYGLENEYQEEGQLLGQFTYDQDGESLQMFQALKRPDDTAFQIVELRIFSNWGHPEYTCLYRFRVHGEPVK
UniProt Q9UH99, sequence (Q9UH99 whole entry, looked up): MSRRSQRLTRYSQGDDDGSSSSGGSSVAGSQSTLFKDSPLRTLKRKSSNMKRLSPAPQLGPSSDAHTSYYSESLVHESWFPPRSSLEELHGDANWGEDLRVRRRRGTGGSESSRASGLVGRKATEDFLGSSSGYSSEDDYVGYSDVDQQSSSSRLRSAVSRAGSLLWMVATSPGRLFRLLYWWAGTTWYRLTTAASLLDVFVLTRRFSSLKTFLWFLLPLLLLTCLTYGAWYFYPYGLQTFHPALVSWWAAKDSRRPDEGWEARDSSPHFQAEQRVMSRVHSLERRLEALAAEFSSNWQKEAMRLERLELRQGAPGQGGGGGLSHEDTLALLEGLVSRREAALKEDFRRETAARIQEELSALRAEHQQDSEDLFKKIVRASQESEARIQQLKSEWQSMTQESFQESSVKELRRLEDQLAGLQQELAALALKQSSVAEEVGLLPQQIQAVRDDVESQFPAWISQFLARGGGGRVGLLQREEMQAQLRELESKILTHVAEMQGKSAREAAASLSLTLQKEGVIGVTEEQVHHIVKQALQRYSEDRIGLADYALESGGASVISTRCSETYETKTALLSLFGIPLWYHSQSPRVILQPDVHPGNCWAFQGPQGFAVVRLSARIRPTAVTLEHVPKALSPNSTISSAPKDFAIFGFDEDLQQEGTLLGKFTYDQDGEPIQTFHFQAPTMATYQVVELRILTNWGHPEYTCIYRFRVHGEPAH
UniProt P36956, sequence (P36956 whole entry, looked up): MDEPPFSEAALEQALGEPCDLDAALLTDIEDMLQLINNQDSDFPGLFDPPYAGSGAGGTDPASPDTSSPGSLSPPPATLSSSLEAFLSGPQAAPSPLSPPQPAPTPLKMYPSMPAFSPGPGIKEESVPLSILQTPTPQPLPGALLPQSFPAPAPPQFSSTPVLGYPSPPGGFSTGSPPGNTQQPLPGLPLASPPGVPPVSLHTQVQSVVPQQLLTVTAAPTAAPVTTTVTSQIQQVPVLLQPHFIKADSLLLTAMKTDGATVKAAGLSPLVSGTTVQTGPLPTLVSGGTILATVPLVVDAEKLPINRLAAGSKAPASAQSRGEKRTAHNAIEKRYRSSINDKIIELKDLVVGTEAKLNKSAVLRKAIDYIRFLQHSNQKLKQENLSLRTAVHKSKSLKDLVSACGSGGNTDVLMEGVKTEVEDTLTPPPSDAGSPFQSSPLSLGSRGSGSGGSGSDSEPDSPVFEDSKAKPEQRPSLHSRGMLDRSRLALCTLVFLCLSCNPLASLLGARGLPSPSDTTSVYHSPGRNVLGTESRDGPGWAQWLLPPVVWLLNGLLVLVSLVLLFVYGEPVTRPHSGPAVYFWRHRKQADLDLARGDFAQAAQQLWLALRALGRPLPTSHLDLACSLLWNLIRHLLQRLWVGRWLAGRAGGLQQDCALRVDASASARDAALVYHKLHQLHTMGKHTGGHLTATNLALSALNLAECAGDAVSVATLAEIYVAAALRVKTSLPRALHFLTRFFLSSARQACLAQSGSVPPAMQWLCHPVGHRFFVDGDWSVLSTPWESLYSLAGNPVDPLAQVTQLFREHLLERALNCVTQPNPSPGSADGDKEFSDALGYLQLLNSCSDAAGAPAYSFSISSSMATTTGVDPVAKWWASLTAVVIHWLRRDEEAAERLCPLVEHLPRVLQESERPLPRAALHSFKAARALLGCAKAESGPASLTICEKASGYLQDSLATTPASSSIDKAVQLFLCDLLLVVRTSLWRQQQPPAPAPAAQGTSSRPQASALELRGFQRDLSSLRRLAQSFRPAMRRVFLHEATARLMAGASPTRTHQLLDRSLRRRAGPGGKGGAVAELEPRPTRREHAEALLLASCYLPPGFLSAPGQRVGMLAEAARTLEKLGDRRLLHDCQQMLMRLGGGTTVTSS
UniProt Q9UNH7, sequence (Q9UNH7 whole entry, looked up): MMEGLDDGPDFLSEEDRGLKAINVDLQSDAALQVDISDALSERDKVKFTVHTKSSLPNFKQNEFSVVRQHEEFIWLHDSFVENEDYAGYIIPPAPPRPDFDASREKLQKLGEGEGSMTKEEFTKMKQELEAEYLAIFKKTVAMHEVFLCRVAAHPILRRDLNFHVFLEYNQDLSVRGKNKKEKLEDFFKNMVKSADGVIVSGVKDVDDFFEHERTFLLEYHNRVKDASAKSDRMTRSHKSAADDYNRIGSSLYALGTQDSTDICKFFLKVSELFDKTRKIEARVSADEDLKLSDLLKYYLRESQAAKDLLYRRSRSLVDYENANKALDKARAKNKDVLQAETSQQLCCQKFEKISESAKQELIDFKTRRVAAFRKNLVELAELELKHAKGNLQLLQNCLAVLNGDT
UniProt Q96CW6, sequence (Q96CW6 whole entry, looked up): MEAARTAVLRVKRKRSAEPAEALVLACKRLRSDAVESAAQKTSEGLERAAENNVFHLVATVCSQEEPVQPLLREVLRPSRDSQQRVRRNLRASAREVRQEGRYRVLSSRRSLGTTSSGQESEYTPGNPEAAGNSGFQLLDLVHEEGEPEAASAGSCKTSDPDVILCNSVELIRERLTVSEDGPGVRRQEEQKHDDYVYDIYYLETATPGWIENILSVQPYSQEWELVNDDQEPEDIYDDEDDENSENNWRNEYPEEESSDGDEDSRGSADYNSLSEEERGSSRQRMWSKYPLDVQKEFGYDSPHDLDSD
UniProt P27105, sequence (P27105 whole entry, looked up): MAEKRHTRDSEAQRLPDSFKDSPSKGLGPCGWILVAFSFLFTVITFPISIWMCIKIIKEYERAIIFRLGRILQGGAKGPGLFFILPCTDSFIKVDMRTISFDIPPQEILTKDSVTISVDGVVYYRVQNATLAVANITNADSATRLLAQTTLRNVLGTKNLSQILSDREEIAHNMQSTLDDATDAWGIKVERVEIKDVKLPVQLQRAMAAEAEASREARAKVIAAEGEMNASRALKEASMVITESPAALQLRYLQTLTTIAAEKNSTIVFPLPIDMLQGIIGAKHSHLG
UniProt Q16629, sequence (Q16629 whole entry, looked up): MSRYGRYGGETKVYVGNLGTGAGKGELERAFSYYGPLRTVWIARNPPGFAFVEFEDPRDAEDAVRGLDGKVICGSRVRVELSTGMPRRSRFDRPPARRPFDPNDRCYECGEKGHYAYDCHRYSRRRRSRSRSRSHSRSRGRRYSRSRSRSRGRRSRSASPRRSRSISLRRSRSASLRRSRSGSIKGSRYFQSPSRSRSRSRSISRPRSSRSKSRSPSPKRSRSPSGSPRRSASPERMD
UniProt Q15527, sequence (Q15527 whole entry, looked up): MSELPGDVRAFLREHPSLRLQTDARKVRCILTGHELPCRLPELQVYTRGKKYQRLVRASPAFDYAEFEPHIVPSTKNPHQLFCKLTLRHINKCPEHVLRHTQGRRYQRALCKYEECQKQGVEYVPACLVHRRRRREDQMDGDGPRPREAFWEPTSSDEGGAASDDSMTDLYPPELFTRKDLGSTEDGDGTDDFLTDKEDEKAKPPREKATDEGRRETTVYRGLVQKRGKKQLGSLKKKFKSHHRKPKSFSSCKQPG

Compound in the assay: c1cn2cc(-c3ccc4cn[nH]c4c3)nc(Nc3ccc(N4CCOCC4)cc3)c2n1 [entospletinib]
As to the kind of experiment: log2 fold change, soluble protein after heating vs DMSO (PISA); higher = thermal stabilisation; K562 cells, 10 uM, 30 min; active = over 0.2 and 3.5 SD of the protein, either way, in both replicates (recomputed). Put shortly: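 K562 cells at 2×10^6 cells/mL were exposed to 10 μM compound for 30 min, then aliquots were heated for 3 min across 48°C-58°C, pooled, and extracted in PBS containing 0.5% NP-40 at 4°C. The supernatant after 21,000xg for 90 min was taken as soluble protein and measured by TMTpro 16plex LC-MS/MS with channel sums equalised. Thermal stability is reported relative to control samples, with values from duplicates. Fold changes are given on a log2 scale.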
In the case of SNX2 isoform 2 (UniProt O60749), the log2 fold change was -0.255 (inactive). On to STOM (UniProt P27105), for which the log2 fold change was 0.048 (inactive). As for SURF2 (UniProt Q15527), the log2 fold change is 0.047 (inactive). The figure for SPIRE1 (UniProt Q08AE8) is -0.085 (inactive); for SRP72 (UniProt O76094) it is 0.052 (inactive); for SRFBP1 (UniProt Q8NEF9) it is -0.082 (inactive). The figure for TIMM29 (UniProt Q9BSF4) is 0.033 (inactive); for SUN2 (UniProt Q9UH99) it is 0 (inactive). Take SRSF6 (UniProt Q13247): the log2 fold change is 0.29 (inactive). Then TFR2 (UniProt Q9UP52), with 0.052 (inactive). As to SRSF11 (UniProt Q05519), the log2 fold change is 0 (inactive). The figure for SUN1 isoform 9 (UniProt O94901) is -0.064 (inactive); for TENT5C (UniProt Q5VWP2) it is 0.019 (inactive). Then TLK2 isoform 2 (UniProt Q86UE8), with 0.03 (inactive). Take STAT6 (UniProt P42226): the log2 fold change is -0.052 (inactive). The figure for SYK (UniProt P43405) is 0.015 (inactive). For SLC7A6OS (UniProt Q96CW6), the log2 fold change is 0.052 (inactive).

For the target SREBF1 isoform 4 (UniProt P36956), the log2 fold change is 0.015 (inactive).

On to SP100 isoform 4 (UniProt P23497), for which the log2 fold change is 0.045 (inactive). For SNX6 (UniProt Q9UNH7), the log2 fold change was -0.019 (inactive). Take SLC27A4 (UniProt Q6P1M0): the log2 fold change was -0.027 (inactive). SRSF7 (UniProt Q16629): the log2 fold change was 0.197 (inactive). The figure for SMAD2 (UniProt Q15796) is -0.013 (inactive).
